Targets include TCERG1; TCEANC2; TCL1B; TCTN3; TEAD3; TGFB1I1; TMEFF2; TMED3; TMED9; TMCO6.
Common to all, as to assay: pooled miR-30 sensor sort-seq; sequence = guide strand
Conditions in all cases: shRNA
Note: reference of the scale not given here.

In the assay with TCERG1, TATCAGACCATGACACATCTGA showed a sensor-assay potency score (higher = more potent) of 0.29.

TTACGCATCTTGTTCACAGTGT displayed a sensor-assay potency score (higher = more potent) in the assay with TCEANC2 of 0.769.

For TTCATATCTGCTGCCCTGGGAG, the sensor-assay potency score (higher = more potent) with TCL1B is -0.879.

In the case of TATAGGAATCGAACTCCTGATA, in the assay with TCTN3, the sensor-assay potency score (higher = more potent) was -0.82.

TCCTCATCTTCGTAGATGCCAG displayed a sensor-assay potency score (higher = more potent) with TCL1B of -1.52.

In turn, TTGGTCTCTATCTCATAGGTGA registered a sensor-assay potency score (higher = more potent) in the assay with TCTN3 of -0.211.

TTACTCTCTAGGAAACCTGCAG had a sensor-assay potency score (higher = more potent) with TCTN3 of 0.205.

TTTATAGCTGAAATGCTGCAGT had a sensor-assay potency score (higher = more potent) with TCTN3 of 0.223.

TTGTGCTTGCACTTGTGCCTGG: the sensor-assay potency score (higher = more potent) with TCERG1 was found to be 0.389.

TTGATGAACTATCTACTGCTTT gave a sensor-assay potency score (higher = more potent) in the assay with TCERG1 of -0.0553.

Take TTTTAACAGAGCAACTTCCATT: the sensor-assay potency score (higher = more potent) with TCTN3 was -0.964.

Regarding TAGAAGGTCTATTTGAATGTTT, the sensor-assay potency score (higher = more potent) with TCEANC2 was -0.0592.

In the assay with TCTN3, TTTTACTCTCTAGGAAACCTGC yielded a sensor-assay potency score (higher = more potent) of -1.11.

In turn, TTCACAGTGTGACCTATCCTTG gave a sensor-assay potency score (higher = more potent) with TCEANC2 of -0.944.

The sequence AACTGGAATCCGCTGCTCGGTA had a sensor-assay potency score (higher = more potent) with TCL1B of -1.06.

As for TTGCTTTGAATCTTGAATCTTT, the sensor-assay potency score (higher = more potent) with TCERG1 worked out at 0.533.

The sequence TTCTGATTGCTGAATAACCTTA yielded a sensor-assay potency score (higher = more potent) in the assay with TCERG1 of -0.804.

With TGGATCGACAGCATTGTCGGAG, in the assay with TCERG1, the sensor-assay potency score (higher = more potent) was -0.29.

As to TTGTCTTTTACTTTGCTCCATC, the sensor-assay potency score (higher = more potent) with TCERG1 is -0.934.

Turning to TGCTCCATAGAGTCAATCTGGC, the sensor-assay potency score (higher = more potent) with TCL1B is -0.928.

In turn, TTAATTAACCAGTACTGTGAGG came in with a sensor-assay potency score (higher = more potent) in the assay with TCL1B of -0.714.

In the assay with TCL1B, TTGAACCGCACGACCACAGTCA had a sensor-assay potency score (higher = more potent) of -0.246.

Turning to TACATGAAGATCCTCACTGAGG, the sensor-assay potency score (higher = more potent) in the assay with TCL1B was -0.791.

Consider TTAATCTTCTCTTCTAACTTTT, for which the sensor-assay potency score (higher = more potent) with TCERG1 was -0.478.

The sequence TGAATCTTGAATCTTTAGCATG displayed a sensor-assay potency score (higher = more potent) with TCERG1 of -1.15.

TTTATTATCGTCTCTCTTCCGT displayed a sensor-assay potency score (higher = more potent) with TCERG1 of 0.45.

In the assay with TCTN3, TAACTTGCTGAGAATCCTGTAT came in with a sensor-assay potency score (higher = more potent) of -0.198.

Sequence TGTAACTTGCTGAGAATCCTGT had a sensor-assay potency score (higher = more potent) in the assay with TCTN3 of 0.381.

Consider TTGTTCTGCAGGACACTGGCAG, for which the sensor-assay potency score (higher = more potent) in the assay with TEAD3 was -0.245.

TTTAATATAGCGTGCAATCAAC returned a sensor-assay potency score (higher = more potent) with TEAD3 of -1.47.

ATTTGTGGAGCTCACCACCGGT: the sensor-assay potency score (higher = more potent) in the assay with TGFB1I1 is -0.966.

Take TTAAGTTCCTGAAGCAACCGAT: in the assay with TGFB1I1, the sensor-assay potency score (higher = more potent) is -0.211.

In the assay with TMEFF2, TTGTTGTATTGTCTGAACTGTA displayed a sensor-assay potency score (higher = more potent) of -0.51.

Turning to TAGTTGTAAATGTCTTTTCAGC, the sensor-assay potency score (higher = more potent) with TMED3 is -1.07.

Regarding TATGACCATGGTCTCGTCCGGG, the sensor-assay potency score (higher = more potent) with TMED9 is -0.321.

In the assay with TMED3, TATTAAGGTCTTCCGCTCGGGC came in with a sensor-assay potency score (higher = more potent) of -0.618.

As for TTTCTGGATCTGCTCCACTTGT, the sensor-assay potency score (higher = more potent) with TMED9 was -1.3.

TCAGTAACTAAGACTCTGCAGG returned a sensor-assay potency score (higher = more potent) in the assay with TMED9 of -0.549.

Regarding TAGATCTCTTGTCTTATTCTTT, the sensor-assay potency score (higher = more potent) in the assay with TMEFF2 was -0.31.

Sequence TTTAGCAGCAATTTCTGCATAG returned a sensor-assay potency score (higher = more potent) with TMED9 of -0.576.

TTGTCTGAACTGTAGTGCCCTG yielded a sensor-assay potency score (higher = more potent) with TMEFF2 of -0.73.

In the assay with TMCO6, TTTTCTGCAACATTGCACAGAA yielded a sensor-assay potency score (higher = more potent) of 0.104.

As to TAGAATGCTCACACTTCCCATG, the sensor-assay potency score (higher = more potent) with TMEFF2 is -0.607.

TTGTCCGGCAGCTCGAAGGTGA: the sensor-assay potency score (higher = more potent) with TMED3 was -0.973.

As to TGGGAAGTGAAAGTGAACCTGC, the sensor-assay potency score (higher = more potent) with TMED9 came out at 0.118.

Sequence TAACACTGTGATTCTGAGGTGC showed a sensor-assay potency score (higher = more potent) in the assay with TMED9 of 0.27.

As for TTCACCTCCACAAACATGCCAA, the sensor-assay potency score (higher = more potent) in the assay with TMED9 was -0.184.

TTAAGACATACTGAAATCGTAC had a sensor-assay potency score (higher = more potent) in the assay with TMEFF2 of -0.191.

TTGGAGTGAAGACAGATCTGGT registered a sensor-assay potency score (higher = more potent) in the assay with TMED9 of -0.176.

In the assay with TMED9, TGTCTTTAGCAGCAATTTCTGC returned a sensor-assay potency score (higher = more potent) of -1.06.

In the case of TTTCTCAGCAGCCTCTTGCTGA, in the assay with TMCO6, the sensor-assay potency score (higher = more potent) was -0.697.

ATCGTCTCGCCAACAGACCAGT returned a sensor-assay potency score (higher = more potent) in the assay with TMED3 of -1.25.

As to TGCAACATTGCACAGAACTGTG, the sensor-assay potency score (higher = more potent) with TMCO6 is -0.739.

In the assay with TMCO6, AACATTTGTAGCATGTGCTGAG displayed a sensor-assay potency score (higher = more potent) of 0.662.

Consider TACATAGCAGTCAACATCGTAG, for which the sensor-assay potency score (higher = more potent) with TMED3 was -0.235.

In the assay with TMED9, TTGTCATACAGCTGCGTCCGGT gave a sensor-assay potency score (higher = more potent) of -1.2.

As to TTTTTTCACAGTGTTGTCCAGT, in the assay with TMEFF2, the sensor-assay potency score (higher = more potent) was -0.255.

In the assay with TMED3, TACCACAGCAGCATCGTTCTGC registered a sensor-assay potency score (higher = more potent) of 0.426.

As for TTCGTTTCTCTGTAGATGGTGT, the sensor-assay potency score (higher = more potent) with TMED3 was 0.459.

As for ATGACCATGGTCTCGTCCGGGA, in the assay with TMED9, the sensor-assay potency score (higher = more potent) was -0.96.
